Source: PubChem BioAssay (Tox21)
Results filed as inconclusive are left out. Calls of active or inactive are those of the source. Unless noted, calls follow the shape of the full dose curve.

Assays:
[1] = qHTS assay to identify small molecule antagonists of the sonic hedgehog signaling (Shh) pathway (AID 1259369); also: nearly all actives have a fitted effect of over 45% in size; also: potency is read from the fitted curve at half-maximal effect
In short: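 Luminescence readout: firefly Luc under Gli1 response element in 3T3Gli1-Luc cells (NIH/3T3 clone). Antagonist mode, stimulation by conditioned medium; compound exposure 24hr at 37 C, 5% CO2.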

[2] = qHTS assay to identify small molecule agonists of the estrogen receptor beta (ER-beta) signaling pathway - cell viability counter screen (AID 1259380; active = well fitted curve in the direction sought with a large enough effect in the repeat runs; an effect the other way counts as inactive or inconclusive; also: nearly all actives have a fitted effect of over 30% in size; also: potency is read from the fitted curve at half-maximal effect)
In short: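 Luminescence read-out (CellTiter-Glo, 30 min, room temp) taken in the same wells as the beta-lactamase reporter assay; ER-beta-UAS-bla HEK293T cells exposed to DMSO-dissolved compounds for 16 hr at 37C in 2% charcoal-stripped FBS medium.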

[3] = qHTS assay to identify small molecule antagonists of the estrogen receptor beta (ER-beta) signaling pathway - cell viability counter screen (AID 1259382; active = well fitted curve in the direction sought with a large enough effect in the repeat runs; an effect the other way counts as inactive or inconclusive;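 also: HEK293T cells carrying ER-beta-UAS-bla reporter stimulated with estradiol; series mostly up to about 92 µM; nearly all actives have a fitted effect of over 55% in size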)
In short: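 Luminescent ATP read-out (CellTiter-Glo, 30 min, RT) taken in the same wells as the bla reporter assay. HEK293T ER-beta-UAS-bla cells in 2% charcoal-stripped FBS were exposed to compounds with 1nM E2 for 16 hr at 37C.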

[4] = biological target: Estrogen receptor (Homo sapiens) (UniProt P03372); experiment: qHTS assay to identify small molecule agonists of the estrogen receptor alpha (ER-alpha) signaling pathway in the presence of an antagonist (AID 1259383); also: top concentration of the series differs between compounds; nearly all actives have a fitted effect of over 15% in size
Sequence of Estrogen receptor (Homo sapiens) (P03372 whole entry, looked up): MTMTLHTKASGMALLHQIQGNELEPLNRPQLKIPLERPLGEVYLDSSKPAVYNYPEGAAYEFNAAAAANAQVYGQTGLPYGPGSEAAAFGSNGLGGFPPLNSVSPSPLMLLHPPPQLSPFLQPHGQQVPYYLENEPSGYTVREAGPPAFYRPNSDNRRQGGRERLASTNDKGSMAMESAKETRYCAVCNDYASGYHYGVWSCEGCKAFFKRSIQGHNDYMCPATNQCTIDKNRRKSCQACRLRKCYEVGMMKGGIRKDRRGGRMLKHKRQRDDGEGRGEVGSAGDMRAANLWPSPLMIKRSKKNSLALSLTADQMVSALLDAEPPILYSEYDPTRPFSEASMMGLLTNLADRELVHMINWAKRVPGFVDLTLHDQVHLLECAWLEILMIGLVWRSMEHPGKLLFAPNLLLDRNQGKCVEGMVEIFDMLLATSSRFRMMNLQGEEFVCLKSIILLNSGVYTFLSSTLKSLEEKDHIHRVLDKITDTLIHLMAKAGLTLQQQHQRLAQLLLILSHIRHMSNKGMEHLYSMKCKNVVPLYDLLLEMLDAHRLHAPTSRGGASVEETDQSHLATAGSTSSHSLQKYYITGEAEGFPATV
In short: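 Luciferase luminescence (ONE-Glo, 30min at room temperature) measured in VM7Luc4E2 cells after 22hr compound exposure at 15 concentrations, with 10.0nM ICI-182,780 final present; cells express endogenous ER-alpha and carry four EREs upstream of luciferase.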

[5] = qHTS assay to identify small molecule agonists of the androgen receptor (AR) signaling pathway in the presence of an antagonist - cell viability counter screen (AID 1259379; active = well fitted curve in the direction sought with a large enough effect in the repeat runs; an effect the other way counts as inactive or inconclusive; also: nearly all actives have a fitted effect of over 25% in size; also: potency is read from the fitted curve at half-maximal effect;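 as to activity change, negative = cytotoxicity: MDA-kb2 human breast cancer cells carrying an MMTV luciferase reporter; series mostly up to about 92 µM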)
In short: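 Viability counter screen: CellTiter-Fluor fluorescence, measured in the same wells as the luciferase read-out. MDA-kb2 cells, 3,000/well, with nilutamide at 3.0uM final and compounds at 15 concentrations, 16 hr at 37C, 0% CO2.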

[6] = qHTS assay to identify small molecule agonists or antagonists of the thyroid stimulating hormone receptor (TSHR) signaling pathway - wild type cell line counter screen (AID 1259384)
In short: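 Counter screen in untransfected Hek293: compounds (15-point titration, triplicate) plus phosphodiesterase inhibitor Ro20-1724 added after 18 h plating; 30 min RT. Intracellular cAMP via competitive d2/cryptate immunoassay, 1 h incubation.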

[7] = biological target: Thyrotropin receptor (Homo sapiens) (UniProt P16473); experiment: qHTS assay to identify small molecule antagonists of the thyroid stimulating hormone receptor (TSHR) signaling pathway (AID 1259385); also: nearly all actives have a fitted effect of over 20% in size
Sequence of Thyrotropin receptor (Homo sapiens) (P16473 whole entry, looked up): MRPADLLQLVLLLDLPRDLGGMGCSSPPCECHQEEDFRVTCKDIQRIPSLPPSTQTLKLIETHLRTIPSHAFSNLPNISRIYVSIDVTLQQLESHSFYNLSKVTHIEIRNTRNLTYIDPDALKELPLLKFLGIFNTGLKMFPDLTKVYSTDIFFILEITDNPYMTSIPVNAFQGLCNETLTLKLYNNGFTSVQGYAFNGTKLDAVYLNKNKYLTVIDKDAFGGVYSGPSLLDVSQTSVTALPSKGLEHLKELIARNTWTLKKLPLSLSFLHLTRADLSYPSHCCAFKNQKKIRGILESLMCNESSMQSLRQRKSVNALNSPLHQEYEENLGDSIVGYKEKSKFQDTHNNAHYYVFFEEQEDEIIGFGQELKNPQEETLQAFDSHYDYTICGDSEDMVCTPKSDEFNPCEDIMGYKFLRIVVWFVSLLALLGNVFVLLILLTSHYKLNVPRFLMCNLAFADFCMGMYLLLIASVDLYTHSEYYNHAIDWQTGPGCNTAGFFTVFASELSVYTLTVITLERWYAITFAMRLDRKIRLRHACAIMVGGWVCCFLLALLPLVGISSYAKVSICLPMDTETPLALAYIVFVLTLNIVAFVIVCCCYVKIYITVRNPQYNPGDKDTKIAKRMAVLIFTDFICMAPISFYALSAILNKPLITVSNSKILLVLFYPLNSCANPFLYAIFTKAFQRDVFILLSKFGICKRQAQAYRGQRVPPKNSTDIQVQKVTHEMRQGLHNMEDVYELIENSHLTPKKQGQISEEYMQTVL
In short: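 Antagonist mode: compound-treated TSHR-expressing HEK293 cells were stimulated with 1.5 ng/mL TSH (final) in presence of Ro20-1724 for 30 min at RT. HTRF cAMP detection after 1 h; each compound tested at 15 concentrations, triplicate.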

[8] = biological target: Androgen receptor (Homo sapiens) (UniProt P10275); experiment: qHTS assay to identify small molecule agonists of the androgen receptor (AR) signaling pathway in the presence of an antagonist (AID 1259381); also: nearly all actives have a fitted effect of over 15% in size
Sequence of Androgen receptor (Homo sapiens) (P10275 whole entry, looked up): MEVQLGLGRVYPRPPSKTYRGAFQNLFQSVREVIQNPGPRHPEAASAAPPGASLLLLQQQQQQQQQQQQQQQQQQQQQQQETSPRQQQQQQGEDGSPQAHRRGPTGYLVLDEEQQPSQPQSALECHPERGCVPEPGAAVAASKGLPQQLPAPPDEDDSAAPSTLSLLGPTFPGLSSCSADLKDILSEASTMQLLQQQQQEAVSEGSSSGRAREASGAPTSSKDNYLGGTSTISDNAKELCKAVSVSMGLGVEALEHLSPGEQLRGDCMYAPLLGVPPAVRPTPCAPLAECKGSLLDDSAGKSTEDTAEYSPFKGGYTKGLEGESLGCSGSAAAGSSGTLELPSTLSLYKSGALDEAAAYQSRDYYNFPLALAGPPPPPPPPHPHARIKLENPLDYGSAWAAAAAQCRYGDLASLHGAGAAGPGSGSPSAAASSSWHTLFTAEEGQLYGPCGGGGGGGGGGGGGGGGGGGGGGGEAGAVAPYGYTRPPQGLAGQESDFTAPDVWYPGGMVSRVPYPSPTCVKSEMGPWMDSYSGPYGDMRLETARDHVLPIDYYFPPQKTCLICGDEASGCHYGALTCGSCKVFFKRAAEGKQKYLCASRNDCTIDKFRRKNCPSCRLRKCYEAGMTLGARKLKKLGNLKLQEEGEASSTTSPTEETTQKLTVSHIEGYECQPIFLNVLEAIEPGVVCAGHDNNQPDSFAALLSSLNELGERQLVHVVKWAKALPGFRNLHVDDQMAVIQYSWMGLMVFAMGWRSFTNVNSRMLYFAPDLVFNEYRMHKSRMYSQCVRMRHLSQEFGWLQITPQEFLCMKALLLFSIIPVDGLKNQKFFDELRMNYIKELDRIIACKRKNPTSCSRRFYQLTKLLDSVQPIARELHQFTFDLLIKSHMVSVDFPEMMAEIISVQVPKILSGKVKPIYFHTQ
In short: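 Luciferase read-out (ONE-Glo, 30min room temperature) in MDA-kb2 MMTV-reporter cells; agonist mode run in presence of AR antagonist nilutamide, 3.0uM final. Compounds tested as 15-point series, 16hr exposure at 37C, 0% CO2.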

[9] = biological target: Estrogen receptor beta (Homo sapiens) (UniProt Q92731); experiment: qHTS assay to identify small molecule agonists of the estrogen receptor beta (ER-beta) signaling pathway (AID 1259377; active = well fitted activation curve with a large enough effect in the signal ratio in the repeat runs, not every such curve was filed as active; the % refers to the signal ratio)
Sequence of Estrogen receptor beta (Homo sapiens) (Q92731 whole entry, looked up): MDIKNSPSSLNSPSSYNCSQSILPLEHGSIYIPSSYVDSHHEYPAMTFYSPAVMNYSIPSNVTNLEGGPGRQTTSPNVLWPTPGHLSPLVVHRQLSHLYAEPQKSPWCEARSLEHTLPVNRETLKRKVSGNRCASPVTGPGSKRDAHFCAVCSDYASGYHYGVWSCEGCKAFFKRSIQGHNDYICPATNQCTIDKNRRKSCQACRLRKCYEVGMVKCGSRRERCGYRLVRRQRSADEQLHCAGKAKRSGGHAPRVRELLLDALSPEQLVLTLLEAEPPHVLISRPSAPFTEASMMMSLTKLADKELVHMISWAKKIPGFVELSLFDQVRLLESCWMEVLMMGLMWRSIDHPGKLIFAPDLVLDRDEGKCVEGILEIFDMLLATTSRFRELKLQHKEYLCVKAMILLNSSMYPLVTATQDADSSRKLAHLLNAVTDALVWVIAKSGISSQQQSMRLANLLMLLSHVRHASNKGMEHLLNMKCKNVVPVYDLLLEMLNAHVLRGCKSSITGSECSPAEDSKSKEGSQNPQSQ
In short: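 Ratiometric beta-lactamase FRET read-out came after 2 h substrate loading at room temperature. It followed 16 h compound treatment at 37C of GripTite HEK293T cells carrying a UAS-bla reporter, plated in 2% charcoal-stripped FBS medium.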

[10] = biological target: Estrogen receptor beta (Homo sapiens) (UniProt Q92731); experiment: qHTS assay to identify small molecule antagonists of the estrogen receptor beta (ER-beta) signaling pathway (AID 1259378; active = well fitted inhibition curve with a large enough effect in the signal ratio in the repeat runs, not every such curve was filed as active; the % refers to the signal ratio; also: potency is read from the fitted curve at half-maximal effect)
In short: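 Antagonist mode: compounds added to beta-lactamase reporter HEK293T ER-beta-UAS cells stimulated with E2 (1nM final), 16 hr at 37C. LiveBLAzer B/G FRET substrate, 2 hours room temperature, fluorescence read-out.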
% is scaled to controls: 0 for no effect and ±100 for the full control effect.

O=C(O)CNC(=O)c1ccc(CO)o1
inactive: Potency [1] | Potency [2] | outcome [3] | outcome [4]

CC(C)(C#N)Nc1nc(Cl)nc(NC2CC2)n1
active: Potency [1] 0.243 µM
inactive: Potency [5] | outcome [3] | outcome [6] | outcome [7]

CC[N+](C)(CC)CCOC(=O)C1c2ccccc2Oc2ccccc21
inactive: Potency [1] | Potency [5] | Potency [2] | outcome [3] | outcome [6]

Cc1nc2ccc(CN(C)c3ccc(C(=O)N[C@@H](CCC(=O)O)C(=O)O)s3)cc2c(=O)[nH]1
inactive: Potency [1] | Potency [8] | outcome [6] | outcome [7]
active: Potency [2] 0.15 µM

CC/C=C\CCOC(C)OCC (stereo unspecified)
inactive: Potency [1] | Potency [5] | Potency [2] | outcome [3] | outcome [4] | outcome [6] | outcome [7]

Nc1ccccn1
inactive: Potency [1] | Potency [5] | Potency [2] | outcome [3] | outcome [6] | outcome [7]

CCCC(C)C(=O)OCC (stereo unspecified)
inactive: Potency [1] | Potency [5] | Potency [2] | outcome [3] | outcome [4] | outcome [6] | outcome [7]

Clc1cc(Cl)c(Cl)nc1Cl
inactive: Potency [1] | Potency [5] | Potency [2] | outcome [3] | outcome [6] | outcome [7]

Cc1cc(C)c(N=Nc2c(O)c(S(=O)(=O)O)cc3cc(S(=O)(=O)O)ccc23)cc1C
inactive: activity change, negative = inhibition [1] 9.78% [at 8.39 µM] | activity change, negative = cytotoxicity [5] -11.3% [at 8.39 µM] | activity change, negative = cytotoxicity [2] -5.12% [at 8.39 µM] | activity change, negative = cytotoxicity [3] 8.89% [at 8.39 µM] | activation [4] -2.23% [at 8.39 µM] | cAMP activity change [6] 2.77% [at 8.39 µM] | activity change, negative = inhibition [7] -1.06% [at 8.39 µM]

CC(C)COC(=O)c1ccc(N)cc1
inactive: Potency [1] | Potency [5] | Potency [2] | outcome [3] | outcome [6] | outcome [7]

NC(N)=NCCN1CCCCCCC1
inactive: activity change, negative = inhibition [1] 18.5% [at 0.349 µM] | activity change, negative = cytotoxicity [5] -1.24% [at 0.35 µM] | activity change, negative = cytotoxicity [2] 2.58% [at 0.349 µM] | activity change, negative = cytotoxicity [3] 9.29% [at 0.349 µM] | cAMP activity change [6] 3.9% [at 0.349 µM] | activity change, negative = inhibition [7] -0.745% [at 0.349 µM]

COc1cc(C)nc(-n2nc(C)cc2OC)n1
inactive: Potency [1] | Potency [5] | Potency [2] | outcome [3] | outcome [6] | outcome [7]

NC(CCC(=O)O)C(=O)O (stereo unspecified)
inactive: Potency [1] | Potency [5] | outcome [3] | outcome [4] | outcome [6] | outcome [7]

NC(=O)N[C@@H](CCC(=O)O)C(=O)O
inactive: Potency [1] | Potency [5] | Potency [2] | outcome [3] | outcome [6] | outcome [7]

CN1[C@@H]2CC[C@H]1CC(OC(=O)C(O)c1ccccc1)C2 (stereo partly specified)
inactive: Potency [1] | Potency [5] | outcome [3] | outcome [4] | outcome [6] | outcome [7]

COc1cc2c(cc1OC)-c1cc3ccc(OC)c(OC)c3c[n+]1CC2
active: Potency [5] 49 µM
inactive: Potency [1] | outcome [3]

CC(=O)C1CCCCC1=O (stereo unspecified)
inactive: Potency [1] | Potency [5] | Potency [2] | outcome [3] | outcome [4] | outcome [6] | outcome [7]

CO/N=C(\C(=O)N[C@@H]1C(=O)N2C(C(=O)O)=C(CSc3nc(=O)c(O)nn3C)CS[C@H]12)c1csc(N)n1
inactive: Potency [1] | Potency [2] | outcome [3] | outcome [4] | outcome [6]

O=C(c1ccccc1O)c1ccccc1O
inactive: Potency [9] | Potency [5] | Potency [2] | Potency [8] | outcome [3] | outcome [4] | outcome [6] | outcome [7]

COC(=O)C1=C(C)NC(C)=C(C(=O)OC(C)C)C1c1cccc2nonc12 (stereo unspecified)
inactive: Potency [9] | Potency [5] | Potency [2] | Potency [8] | outcome [3] | outcome [6]
active: Potency [10] 26.6 µM

CC[C@H]1OC(=O)[C@H](C)[C@@H](O[C@H]2C[C@@](C)(OC)[C@@H](O)[C@H](C)O2)[C@H](C)[C@@H](O[C@@H]2O[C@H](C)C[C@H](N(C)C)[C@H]2O)[C@](C)(OC)C[C@@H](C)C(=O)[C@H](C)[C@@H](O)[C@]1(C)O
inactive: Potency [5] | Potency [2] | outcome [3] | outcome [4]

C[C@H]1C[C@H]2[C@@H]3CCC4=CC(=O)C=C[C@]4(C)[C@H]3C(=O)C[C@]2(C)[C@@]1(O)C(=O)CO
inactive: Potency [1] | outcome [3] | outcome [4] | outcome [6] | outcome [7]

CCCCCCCCCCCCCCC(=O)O
inactive: Potency [1] | Potency [2] | outcome [3] | outcome [4] | outcome [6] | outcome [7]

CC1OC1C1CCC2(C)OC2C1 (stereo unspecified)
inactive: Potency [9] | Potency [10] | Potency [5] | Potency [2] | outcome [3] | outcome [4] | outcome [6] | outcome [7]

CC(C)(C)C(=O)c1ccccc1
inactive: Potency [1] | Potency [2] | outcome [3] | outcome [4] | outcome [6] | outcome [7]

CC1=NN(c2cc(S(=O)(=O)O)ccc2Cl)C(=O)C1N=Nc1ccccc1 (stereo unspecified)
inactive: Potency [9] | Potency [10] | outcome [3] | outcome [4] | outcome [6] | outcome [7]
active: Potency [5] 27.3 µM

NC(=O)N1c2ccccc2CC(=O)c2ccccc21
inactive: Potency [9] | Potency [10] | Potency [5] | Potency [2] | outcome [3] | outcome [6] | outcome [7]
